# Bioassay records deposited in PubChem BioAssay by National Center for Advancing Translational Sciences (NCATS).
# Pf growth 96h – P. falciparum growth inhibition at 96 hour, primary screen for plastid delayed-death inhibitors; P. falciparum luciferase reporter growth, 96 h; Potency, µM (series often up to 28.7 µM), without a hit: at the top dose activity change, negative = inhibition, hits mostly inhibitors; actives 6.9% (n = 320,000); also: potency is read from the fitted curve at half-maximal effect; % is scaled to controls: 0 for no effect and ±100 for the full control effect
#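 Luminescence readout: decreased luciferase signal marks inhibited growth of reporter-expressing P. falciparum in infected red cells (2% hematocrit, 0.05% parasitemia final), exposed to compound two generations (96 h, 37 C, 5% CO2).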
# Shiga inhibitor – inhibitors of Shiga toxin in Vero cells; Vero cells, Shiga toxin protein synthesis inhibition reporter; inhibition, % at 38.7 µM; actives 9.2% (n = 290,000); AID 2315; in the data active = inhibition mostly above about 28%, no sharp cut-off; inactive = mostly below about 43%; also: 0% is about no effect
# Pf growth 48h – P. falciparum growth inhibition at 48 hours (one generation); Potency, µM (doses to about 28.7 µM), for the others: top-dose activity change, negative = inhibition, most hits filed as inhibitors; P. falciparum luciferase growth in erythrocytes, 48 h; actives 5.9% (n = 310,000); also: potency is read from the fitted curve at half-maximal effect; % is scaled to controls: 0 for no effect and ±100 for the full control effect
#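 Firefly luciferase activity from engineered P. falciparum reports growth; inhibitors lower the luminescent signal. Cultures contained 2% hematocrit erythrocytes at 0.1% final parasitemia.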
# HCV inhibitor – inhibitors of hepatitis C virus infection; Potency, µM (series often up to 41.8 µM), inactives show at the top dose activity change, negative = inhibition, actives largely listed as inhibitors; AID 651820; actives 3.4% (n = 340,000); Huh7.5.1 HCVcc-Cre infection, luciferase reporter, 44 h; also: potency is read from the fitted curve at half-maximal effect; % is scaled to controls: 0 for no effect and ±100 for the full control effect
#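 1,000 cells/well; 4 h culture; + compound; + HCVcc-Cre (~0.5 moi); 44 h; luciferase substrate, RT 15 min; read 15 sec.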
# Cycloheximide cs – counter-screen hit for Shiga toxin inhibitors, cycloheximide. cell reporter, cycloheximide protein synthesis inhibition counterscreen. max response, %. actives 12% (n = 300,000). AID 2314; in the data active = max response mostly above about 13%, no sharp cut-off; inactive = mostly below about 14%; also: read at 38.3 µM for the half of the compounds with a filed dose; 0% is about no effect
# AMA1-RON2 inh – inhibitors of Plasmodium falciparum AMA1-RON2 interaction; AlphaScreen AMA1-biotinylated RON2 peptide binding; Potency, µM (doses to about 58.2 µM), for inactives: at the top dose activity change, negative = inhibition, usual class: inhibitors; actives 0.2% (n = 360,000);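 also: potency is read from the fitted curve at half-maximal effect; 0% = vehicle wells and -100% = peptide control; nearly all actives have a fitted effect of over 45% in size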
#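 AMA1 (3D7) with his tag at 25 nM final met compounds first, then biotinylated RON2 peptide at 25 nM; detection used donor plus acceptor beads, 10 µg/mL apiece, read by AlphaScreen after 30 min at room temperature.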
# The depositor's hits bear a star; i = inactive; ? = inconclusive; . = not tested or not shown. An excerpt weighted towards active compounds, which were near 21% of everything screened. Unless noted, calls follow the shape of the dose curve; as a rule, active = well fitted curve in the direction sought with a large enough effect; inconclusive = small, poorly fitted or top-dose-only effect, or another doubt; inactive = no such curve, though single readings can be large; an effect the other way counts as inactive or inconclusive.
SMILES,Pf growth 96h,Shiga inhibitor,Pf growth 48h,HCV inhibitor,Cycloheximide cs,AMA1-RON2 inh
CCC(C)c1ccc(C(C)NC(=S)NC2CCCCC2)cc1 (stereo unspecified),9.3µM*,12,7.4µM*,?,6,55%
O=c1c2ccccc2ncn1-c1ccc([N+](=O)[O-])cc1Cl,?,-3,2%,8%,-2,0%
CC1=C(CCN2CCN(C3CCCC3)C(CCO)C2)C(C)(C)CCC1 (stereo unspecified),32%,-4,?,?,-2,-9%
CCC(CC)C(=O)Oc1c(Sc2ccccc2[N+](=O)[O-])c(C)nn1C(C)(C)C,?,7,9.3µM*,4%,0,-16%
O=C(CCCOc1ccccc1)Nc1ccc(Cl)cn1,74%,64*,20%,?,30*,9%
CCOC(=O)c1[nH]c(C)c(C(=O)OCC(=O)N2CC(=O)Nc3ccccc32)c1C,9.3µM*,26,?,?,-2,-17%
Cc1ccc(S(=O)(=O)N2CCC(=O)N(C(COCc3ccccc3)Cc3ccccc3)CC2)cc1 (stereo unspecified),10µM*,-8,10µM*,-8%,1,1%
COc1cc(SC)ccc1C(=O)Nc1ncc(Cl)cc1Cl,156%,79*,112%,7%,35*,7%
Cc1cccc(NC(=O)CN2C(=O)N/C(=C\c3ccc(N4CCOCC4)cc3)C2=O)c1,?,68*,45%,46%,39*,15%
c1coc(CNc2nc3ccccc3s2)c1,379%,80*,183%,26%,51*,14%
Cc1ccc2cc(NC(=O)CC(CC(=O)O)c3ccccc3)ccc2n1 (stereo unspecified),39%,-6,-1%,-1%,-2,0%
CCc1cc2c(=O)c(-c3ccc4c(c3)OCO4)coc2c(CN(C)C)c1O,13µM*,8,9.3µM*,-18%,-3,7%
